Bioassay records deposited in PubChem by several laboratories.
esBAF inh: Bmi1 luciferase reporter increase in mESCs, primary screen, esBAF inhibitor project, mouse ES cells, Bmi1 luciferase knock-in, single point. 24 h; 100% = twice the neutral-well signal. reporter increase, % at 12.5 µM. 2% of 350,000 active. AID 602393, 2012; in the data active = activation above about 40%;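 note: 0% = median of the plate's neutral control wells and 100% = double that signal; a rise in the Bmi1 reporter signal indicates esBAF inhibition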
SMARCA2 act: SMARCA2 (BRM) function activators, primary screen, cell-based, luminescence, high throughput; MG213 cells, MMTV-luciferase reporter, dexamethasone, overnight; activation, % at 9.1 µM; 1% of 370,000 active; AID 652017, 2013; in the data active = activation above about 7.8%;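 note: 0% = vehicle wells and 100% = reference activator wells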
dFosB activator: activators of delta FosB homodimer, primary screen, biochemical, fluorescence polarization, TAMRA-CDK5 oligo, single point; purified delta FosB; percent of positive-control signal above neutral wells; activation, % at 25 µM; 0.99% of 340,000 active; Protein FosB (Mus musculus), P13346;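 active = mean activation above about 17%, with every replicate also reaching it, limit read from the data, passing the limit was not always enough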
Rtt109 Vps75: inhibitors of C. albicans Rtt109/Vps75 HAT, primary screen, biochemical, ThioGlo CoA-SH fluorescence, plate reader; Histone acetyltransferase RTT109 (Candida albicans (strain SC5314 / ATCC MYA-2876)), …; purified Rtt109/Vps75, 4 h; AID 540336, 2011; inhibition, % at 34.9 µM; 0.16% of 330,000 active;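 active = inhibition of at least 50% in every replicate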
Target sequence (Q5AAJ8 whole entry, looked up): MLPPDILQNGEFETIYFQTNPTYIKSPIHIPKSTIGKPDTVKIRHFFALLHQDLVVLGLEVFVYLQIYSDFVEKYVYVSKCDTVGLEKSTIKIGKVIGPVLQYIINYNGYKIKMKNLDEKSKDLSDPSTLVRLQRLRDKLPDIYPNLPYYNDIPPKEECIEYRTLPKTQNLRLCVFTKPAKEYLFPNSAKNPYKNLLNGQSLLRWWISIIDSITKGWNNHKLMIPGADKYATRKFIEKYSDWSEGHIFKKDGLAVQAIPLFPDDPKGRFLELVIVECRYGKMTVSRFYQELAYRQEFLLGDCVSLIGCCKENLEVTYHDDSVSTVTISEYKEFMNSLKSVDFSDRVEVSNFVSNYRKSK
CDK5 p35 inh: inhibitors of human CDK5/p35 kinase, primary screen, biochemical, single concentration; Cyclin-dependent kinase 5 (Homo sapiens) + Cyclin-dependent kinase 5 activator 1 (Homo …; Recombinant CDK5/p35, ADP-Glo luminescence, 60 min; inhibition, % at 10 µM; 0.01% of 330,000 active; AID 488839, 2010;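 active = highest replicate inhibition of at least 50% and at least 75% of replicates reaching 50%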;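 note: plate controls were DMSO neutral control for no effect and GW8510 at 10 µM for full effect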
DYRK1A inh: rat Dyrk1A kinase inhibitors, primary screen, biochemical, single point, plate reader; Dual specificity tyrosine-phosphorylation-regulated kinase 1A (Rattus norvegicus), Q63470; ADP-Glo luminescence, NFATc1 peptide; inhibition, % at 12.5 µM; 0.43% of 310,000 active; in the data active = inhibition above about 50%;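 note: plate controls were vehicle with enzyme for no effect and no enzyme for full effect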
Active calls of the source: *; . = no result given. An excerpt weighted towards active compounds, which were near 3.2% of everything screened.

SMILES | esBAF inh | SMARCA2 act | dFosB activator | Rtt109 Vps75 | CDK5 p35 inh | DYRK1A inh
CCCN1C[C@@H](C)[C@@H](OC)CN(C)C(=O)c2cc(NC(=O)c3cnccn3)ccc2OC[C@@H]1C | -2 | . | . | . | . | .
O=C(CSc1nnc(-c2ccco2)n1Cc1ccccc1)OC1CCCCC1 | 68* | 2 | -1 | 5 | -1 | 5
Oc1oc(-c2ccccc2)nc1/C=N/c1ccccn1 | 18 | 5 | -2 | 12 | 0 | 0
Cc1ccc(-n2c(O)c(C=NCc3ccccn3)c3ccccc3c2=O)cc1C | . | 1 | -2 | 62* | 0 | -2
O=C1C(C=NCc2ccccn2)=C(O)c2ccccc21 | 73* | 7 | -2 | . | 1 | 21
C[C@@H]1CN([C@H](C)CO)C(=O)c2cc(NS(=O)(=O)c3ccccc3)ccc2O[C@@H](C)CCCCO[C@H]1CN(C)C(=O)Nc1ccc2c(c1)OCO2 | -1 | . | . | . | . | .
O=C(COc1ccccc1Br)c1ccc2c(c1)OCO2 | 43* | 1 | -6 | -2 | 1 | 2
CCOc1ccc(C(=O)N2CCc3ccccc32)cc1 | 50* | 5 | -3 | -1 | 1 | 6
O=S(=O)(Nc1ccc(Cl)nn1)c1ccccc1 | . | -4 | -2 | 2 | -2 | 7
CC(=O)c1c(C)[nH]c(C(=O)COC(=O)c2nccnc2N)c1C | 8 | -2 | -2 | 3 | 0 | .
O=C(Nc1ccc2nc(-c3ccc(Br)o3)[nH]c2c1)c1ccco1 | 65* | 7 | -7 | 15 | -1 | 15
CCOC(=O)Cn1c(C)[n+](CC(=O)c2ccccc2)c2ccccc21 | -5 | -4 | -5 | 55* | 0 | -2
O=C(CCC(=O)OCC(=O)c1ccc([N+](=O)[O-])cc1)Nc1ccccc1Cl | -2 | . | -2 | 75* | 0 | -12
COc1ccc2nc(NC(=O)CC3Oc4ccccc4NC3=O)sc2c1 (stereo unspecified) | 6 | 0 | 7 | -2 | 2 | -3
Cc1ccc(OCc2cc(C(=O)N3CCN(C4CCCCC4)CC3)no2)cc1C | 55* | 4 | -7 | 7 | 2 | 2
C/C=C/c1ccc([C@@H]2[C@@H](CO)N(C(=O)C3CC3)[C@H]2CN(C)C(=O)C2CC2)cc1 | -6 | . | . | . | . | .
Cc1cccnc1NC(=O)COc1ccc2c(c1)CCC2 | 57* | 2 | 9 | -4 | 2 | 0
CC(=O)c1ccc(NC(=O)CCc2nnc3ccc(N4CCC5(CC4)OCCO5)nn23)cc1 | 54* | -1 | -10 | 2 | 1 | 2
CC(C)(C)n1cnc2cc(NC(=O)c3ccc(Cl)cc3)ccc21 | 7 | 3 | -13 | 2 | 2 | .
COc1ccccc1NC(=S)NCc1cccnc1 | . | 0 | -1 | -8 | 1 | 2
CC(=O)Nc1ccc2c(c1)C(=O)N(C)[C@H]1CC[C@@H](CC(=O)NCc3ccccc3)O[C@H]1CO2 | -4 | . | . | . | . | .
O=C(Nc1ccc(-c2ccccc2)cc1)[C@@H]1[C@@H](CO)[C@@H]2Cn3c(cccc3=O)[C@@H]2N1CC1CCCCC1 | 6 | . | . | . | . | .
C[C@@H]1CN([C@@H](C)CO)C(=O)c2cc(NC(=O)C3CCCCC3)ccc2O[C@@H]1CN(C)S(C)(=O)=O | 2 | . | . | . | . | .
Cc1ccc(C)c(C(=O)O/N=C(\N)c2ccc(Br)cc2)c1 | 43* | 5 | -12 | -35 | 2 | -2
c1cncc(-c2nc3c(ccc4ccccc43)[nH]2)c1 | 52* | 6 | 5 | 17 | 1 | .
COc1ccc(-c2cc(-c3cc(OC)ccc3O)[nH]n2)cc1 | 54* | 0 | -16 | 11 | 0 | -1
O=C(N/N=C/c1ccccn1)c1cc(-c2cccc3ccccc23)n[nH]1 | . | 0 | -24 | . | -1 | 23
